The record followed here is PubChem BioAssay (NCI).

The panel holds about 79,000 compounds, 15% with a hit somewhere; the sample as a whole holds those more often. Unmarked numbers belong to inactive results. Cut-off read from the data, not from the text of the source: active = growth inhibition above about 70%; inactive = the rest. Where a SMILES comes first, the peptide text is derived from it. The star is where a group is joined. Cbz = O=C(OCc1ccccc1)*

The test can be described thus: NCI Yeast Anticancer Drug Screen. Data for the rad50 strain (AID 155).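 Note: 0% = growth of vehicle-only cultures of the same strain.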 The note with it: S. cerevisiae rad50 strain growth inhibition; at 50.0 µM; stronger effect = higher value. Put shortly: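 Growth of the mutant yeast was measured after compound exposure and referenced to vehicle-treated cultures.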
For `Cn1c(-c2ccccc2)cc(=O)cc1-c1ccccc1`, the growth inhibition is -22.9%.

Take `C1CCC(CCC2CCCC[N-]2)[N-]C1.[I][Co][I]` (stereo not given): the growth inhibition was 48.3%. The same measure for `CCCCCn1cnc2cc(N3CCOCC3)c([N+](=O)[O-])cc2c1=O`: 4.9%. With `CN(C)C(=N)N=C(N)N`, the growth inhibition was -23.2%. The figure for `CC(=O)Oc1c2oc3cc(O)c(O)cc3c2c(OC(C)=O)c2oc3cc(O)c(O)cc3c12` is -0.4%; for `OCC(O)C(O)C(O)C(Sc1ccccc1)Sc1ccccc1` (stereo not given) it is 7.15%; for `Cn1c(C(N)=O)cc(=O)n1-c1ccc([N+](=O)[O-])cc1` it is 6.35%. The figure for `N/N=C/c1ccc2ccccc2n1` is -14.4%. The figure for `Brc1ccc(Nc2ccc(Br)cc2Br)c(Br)c1` is 28.2%. Consider `CN(C)c1ccc(C=Nc2ccc3c(c2)C(N2CCOCC2)c2ccccc2-3)cc1` (stereo not given), for which the growth inhibition is -14.7%. The figure for `Cc1cc2c3c(c1)CCCN3CCC2` is -12.1%; for `c1ccc(B2O[C@H]3CCCC[C@@H]3O2)cc1` it is 2.15%; for `CCNCC(=O)Nc1ccccc1C(=O)OCC` it is -2.7%. The figure for `CC1CCOC(/C=C/c2ccccc2)O1` (stereo not given) is -7.9%; for `CCCC(=O)OCC1OC2OC(C)(C)OC2C2OC(C)(C)OC12` (stereo not given) it is -4.45%. With `C=C(CC)C(=O)c1ccc(OCC(=O)O)c(Cl)c1Cl`, the growth inhibition is 14.7%. `N#CCCNCCNCCC#N`: the growth inhibition was -30.8%. The figure for `C[N+]([O-])(C/C=C/c1ccccc1)c1ccccc1` (stereo not given) is -3.25%. The figure for `O=c1onc2c3ccccc3ncn12` is 15.2%. The same measure for `CC(C(=O)O)n1c(=O)ssc1=O` (stereo not given): 1.95%; for `CCOC(=O)CCC(NC(=O)c1ccc([N+](=O)[O-])cc1)C(=O)OCC` (stereo not given): 29.6%. For `COc1cc(-c2cc(=O)c3c(O)c(OC)c(OC)cc3o2)ccc1O`, the growth inhibition was -34.3%. The same measure for `CC(=O)c1cc2c(cc1C)CCCC2(C)C`: 0.95%; for `CN(C)CC1CC=CCC1CN(C)C` (stereo not given): -19.8%; for `O=C(CC(=O)N1N=C(N(c2ccccc2)c2ccccc2)CC1c1ccccc1)Nc1ccccc1` (stereo not given): 17.1%. The same measure for `CC(O)C(NC(=O)C(Cc1ccc(O)cc1)NC(=O)OCc1ccccc1)C(=O)O` (stereo not drawn) (Cbz-Tyr-Thr-OH; configuration not given here): -9.65%; for `BrC1(Br)C2CC/C=C/CCCCC21` (stereo not given): -10.1%; for `C=C1CCC/C(=N\Nc2ccc([N+](=O)[O-])cc2[N+](=O)[O-])C12CCCC2`: -2.45%. The figure for `CC(=O)Oc1cccc(/C=C/C(=O)O)c1` is 19%. `Cc1ccc2c(ccc3ccccc32)n1`: the growth inhibition is 59.8%. The figure for `COc1cccc(C2c3cc4c(cc3OC(C)(OC)C2C)OCO4)c1` (stereo not given) is 19.8%; for `O=C(c1nc2ccccc2[nH]1)N1CCN(c2ccccc2)CC1` it is 2.95%; for `O=C(O)c1ccc(CS(=O)c2ccccc2)c([N+](=O)[O-])c1` (stereo not given) it is 8.2%. The figure for `Nc1ccc2ccccc2c1[N+](=O)[O-]` is 25.9%. The figure for `O/N=C1/CCCCC1NO` (stereo not given) is -17.9%.

As for `N#CCCOC1C(OCCC#N)C(OCCC#N)C(OCCC#N)C(OCCC#N)C1OCCC#N` (stereo not given), the growth inhibition was -14.2%.

Turning to `COC1=C(c2c[nH]c3ccc(CC=C(C)C)cc23)C(=O)C(OC)=C(c2c[nH]c3ccc(CC=C(C)C)cc23)C1=O`, the growth inhibition is 30.5%. Consider `CCCCCCC#CC(=O)OCCCC`, for which the growth inhibition is -9.8%.

With `CCc1ccc2c(c1)C(C)(CC)CCC2C` (stereo not given), the growth inhibition is -2.45%.

For `CCCCCCCCC(C)(C)O`, the growth inhibition was -3.15%.
